Source: PubChem BioAssay AID1851 (National Center for Advancing Translational Sciences (NCATS), 2009)
Where “and” joins values, the source holds several entries; their conditions need not be identical. Identical values can stand only once. Among all 16,000 compounds or so, about 4,000 (25%) were called active. Not shown: some 26% with an inconclusive outcome. The call rests on the fitted dose curve; in most records, active means well fitted curve in the direction sought with a large enough effect; inconclusive means small, poorly fitted or top-dose-only effect, or effect the other way; inactive means no such curve, though single readings can be large or run the other way. Not all results are given here.

biological target: Cytochrome P450 2C9 (Homo sapiens) (UniProt P11712); assay: Cytochrome panel assay with activity outcomes; details: recombinant CYP, pro-luciferin dealkylation, luminescence, p450-cyp2c9; series mostly up to 57.1 µM
Sequence (P11712 whole entry, looked up): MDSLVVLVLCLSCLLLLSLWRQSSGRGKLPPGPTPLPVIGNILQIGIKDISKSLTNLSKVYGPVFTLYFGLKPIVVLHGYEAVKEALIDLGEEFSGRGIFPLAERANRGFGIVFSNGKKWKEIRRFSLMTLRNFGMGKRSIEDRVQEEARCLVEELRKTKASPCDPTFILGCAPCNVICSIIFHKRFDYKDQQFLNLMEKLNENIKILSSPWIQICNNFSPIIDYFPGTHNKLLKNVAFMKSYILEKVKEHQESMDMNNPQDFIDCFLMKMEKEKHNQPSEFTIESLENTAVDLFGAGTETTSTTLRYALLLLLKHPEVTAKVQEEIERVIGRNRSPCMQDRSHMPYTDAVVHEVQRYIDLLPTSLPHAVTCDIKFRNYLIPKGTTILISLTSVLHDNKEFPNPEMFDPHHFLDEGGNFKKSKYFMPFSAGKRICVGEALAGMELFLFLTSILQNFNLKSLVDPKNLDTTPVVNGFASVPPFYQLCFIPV
On the % scale 0 is the no-effect control and ±100 the full control effect.

Compound | AC50 | activity, negative = inhibition
CC(C)CO/N=C1/C[C@@H](O)[C@@H](O)[C@@H]2[C@@H]3C(=O)N(C[C@@H]4CCCO4)C(=O)[C@H]3CC[C@H]12 | – | 9.45% [at 11.4 µM] (inactive)
CNCCCC1c2ccccc2C=Cc2ccccc21 | inactive | –
CCc1cc2c(nc1CC)CCN(CC/C(C)=N/OC[C@@H](C)[C@H](OCc1ccccc1)C(C)C)C2 | – | -5.74% [at 11.4 µM] (inactive)
O=C1c2ccccc2C(=O)N1CCCSc1ccccc1 | – | -22.7% [at 11.4 µM] (inactive)
C(=Nc1cnc2ccccc2c1)c1ccc2ccccc2n1 | – | 3.29% [at 11.4 µM] (inactive)
C[C@@H]1NC(=O)C/C=C\[C@@H](C)[C@@H]2C=C[C@H](O)[C@@H](COC(=O)[C@H](C)NC(=O)C/C=C\[C@@H](C)[C@@H]3C=C[C@H](O)[C@@H](COC1=O)O3)O2 | – | 5.32% [at 11.4 µM] (inactive)
C#CCCCO/N=C1/C[C@@H](O)[C@@H](O)[C@@H]2[C@@H]3C(=O)N(C[C@@H]4CCCO4)C(=O)[C@H]3CC[C@@H]12 | – | 16.1% [at 11.4 µM] (inactive)
Cc1cccc(NC(=O)c2cc(N3C(=O)CCC3=O)ccc2Cl)n1 | inactive | –
NC1=NC2(CCCCCC2)n2c(nc3ccccc32)N1 | inactive | –
COc1ccccc1CNc1cc(-c2ccccc2C)ncn1 | – | -15.1% [at 2.29 µM] (inactive)
Cc1ccc(Cl)c(Nc2ccccc2C(=O)O)c1Cl | 7.94 µM (active) and 1.26 µM (active) | –
O=C(c1cnccn1)N1CCC2(CC1)CN(Cc1nccs1)C2 | inactive | –
COc1ccc(CC(=O)NC(=S)Nc2ccc(S(=O)(=O)NC(C)(C)C)cc2)cc1 | 8.91 µM (active) | –
COCCCNC(=O)C1C2C=CC3(CN(Cc4ccc(C)cc4)C(=O)C13)O2 (stereo unspecified) | inactive | –
C[C@@H](O)[C@H]1C(=O)N2C(C(=O)O)=C(S[C@@H]3CN[C@H](C(=O)N(C)C)C3)[C@H](C)[C@H]12 | inactive | –
CC(=O)c1cccc(NS(=O)(=O)c2ccc(N/C=C\C(=O)c3ccc(F)cc3)cc2)c1 | 2.82 µM (active) | –
CCN(CCO)C[C@H]1CCC[C@H]2CCCC[C@@H]21 | – | 1.06% [at 11.4 µM] (inactive)
Cn1nc(C(F)(F)F)c(C(=O)Nc2ccc(F)cc2F)c1Sc1cccc(C(F)(F)F)c1 | 1.58 µM (active) | –
CCC/C=C(\CCC)C(NC(=O)c1cccs1)c1ccc(C(=O)OC)cc1 (stereo unspecified) | 2 µM (active) | –

Compound | AC50 | activity, negative = inhibition
NC1=N[C@H](c2ccc(Cl)cc2)N(c2ccc(S(=O)(=O)Nc3ncccn3)cc2)C(N)=N1 | – | 14.6% [at 11.4 µM] (inactive)
Cc1ccc(Oc2ncc(CN3CCOCC3)s2)cc1 | inactive | –
Cc1cc(Cc2cc(Cc3cc(C)cc(C(C)(C)C)c3O)c(C)cc2C)c(O)c(C(C)(C)C)c1 | 3.16 µM (active) | –
COc1ccc(NC(=O)N2CCCC3(CCN(C(=O)c4cc(C(F)(F)F)cc(C(F)(F)F)c4)CC3)C2)cc1 | inactive | –
CSc1nc(N)c2ncn([C@H]3O[C@H](COP(=O)(O)OP(=O)(O)O)[C@@H](O)[C@@H]3O)c2n1 | inactive | –
CCOc1cccc(OCCCNCCCOC)c1 | inactive | –
COc1c2c(nc3ccccc13)O[C@@H]([C@@](C)(O)CO)C2 | inactive | –
Cc1ccc(NC(=O)/C(=C\c2ccc([N+](=O)[O-])cc2)NC(=O)c2ccccc2)cc1 | 11.2 µM (active) | –
Cc1cc2cc3c(cc2nc1SCC(=O)Nc1c(C)cccc1C)CCC3 | 4.47 µM (active) | –
O=C(O)[C@H](CCc1ccccc1)N1C(=O)c2ccccc2C1=O | – | -7.78% [at 11.4 µM] (inactive)
O=C(O)c1cc(N=Nc2ccc([N+](=O)[O-])cc2)ccc1O | – | -19.1% [at 11.4 µM] (inactive)
N[C@@H](Cc1c[nH]c2ccccc12)C(=O)O | inactive | –
COc1cc(/C=N/NC(=O)c2cccs2)ccc1OCc1ccccc1 | 2.24 µM (active) | –
O=C(N/C(=C\c1cccnc1)C(=O)N1CCOCC1)c1cccc(Br)c1 | inactive | –
COc1ccccc1NC(=O)N1CCC(c2nnc(SCC(N)=O)n2C)CC1 | inactive | –
Nc1ccc(C(=O)NCC(=O)O)cc1 | – | 9.9% [at 25.6 µM] (inactive)
CCC(C)(C)NC(=O)c1ccc2c(c1)N(CC(=O)OC)C(=O)C(C)(C)O2 | 28.2 µM (active) | –
CC(=C/c1ccccc1)/C=N/n1cnnc1 | 3.98 µM (active) | –
CC(C)n1cc(/C=C2/SC(=O)N(CC(=O)Nc3ccc4c(c3)OCO4)C2=O)c2ccccc21 | 3.98 µM (active) | –

Compound | AC50 | activity, negative = inhibition
Nc1ncnc2c1nc(-c1ccccc1)n2[C@H]1O[C@@H](CO)[C@@H](O)[C@H]1O | – | 9.27% [at 11.4 µM] (inactive)
Cc1cc2nc([C@H](C)C(=O)c3ccc(Cl)cc3)c(=O)[nH]c2cc1C | – | -26.4% [at 11.4 µM] (inactive)
CN1CC(c2ccccn2)C2(SC(=S)N(Cc3ccccc3)C2=O)C12C(=O)Nc1ccccc12 (stereo unspecified) | 4.47 µM (active) | –
CCCN(CCC)C(=O)[C@@H](CCC(=O)O)NC(=O)c1ccccc1 | inactive | –
CN(C)Cc1ccccc1-c1ccc2ncnc(NCc3ccccc3)c2c1 | – | -7.5% [at 2.29 µM] (inactive)
COc1cc(/C=N/NC(N)=O)c(Br)cc1OCC(=O)Nc1ccccc1C | 3.16 µM (active) | –
Cc1n[nH]c(=O)[nH]c1=O | – | -0.473% [at 25.6 µM] (inactive)
COc1ccc(-c2nc3cnc(N4CCNCC4)nc3n(Cc3cccc(OC)c3)c2=O)cc1 | 25.1 µM (active) | –
CC1CC2(CCCCC2)N2C(=O)C(=O)c3cccc1c32 (stereo unspecified) | 5.01 µM (active) | –
O=c1c(-c2ccc(F)cc2)nc2cnc(N3CCNCC3)nc2n1-c1ccccc1 | inactive | –
COc1ccc(CNc2ccnc(-c3ccccc3CN(C)C)n2)c(OC)c1 | – | 10.2% [at 2.29 µM] (inactive)
COc1cccc(CN2C(=O)N(C(C)C)C(N(O)C(=O)NC(C)C)C2(C)C)c1OC (stereo unspecified) | 15.8 µM (active) | –
O=c1c(-c2ccc(F)cc2)nc2cnc(N3CCNCC3)nc2n1Cc1cccs1 | 15.8 µM (active) | –
Nc1ncnc2c1nc(Sc1ccc(Cl)cc1)n2[C@@H]1O[C@H]2COP(=O)(O)O[C@@H]2[C@H]1O | inactive | –
COc1ccc(NC(=O)N2CC3(CCN(C(=O)c4cnccn4)CC3)C2)cc1 | inactive | –
CCCC(=O)n1nc(-c2cccnc2)nc1N | inactive | –
CC(C)OC(=O)C(C)(C)Oc1ccc(C(=O)c2ccc(Cl)cc2)cc1 | – | -71.5% [at 25.6 µM] (inactive)
N#C/C(=C\Nc1ccccn1)C(=O)C1CC1 | – | 2.34% [at 11.4 µM] (inactive)
